Measured values as given in paper PMC4552634, “A New Set of Chemical Starting Points with Plasmodium falciparum Transmission-Blocking Potential for Antimalarial Drug Discovery” (PLoS ONE, 2015).
Out of some 13,000 compounds screened, about 3,200 (25%) showed an effect of 50% or more. Some of the results follow.

Tested on: P. falciparum stage V gametocytes
Parameters: BacTiter-Glo ATP luminescence viability of purified stage V gametocytes in 384-well plates, per cent inhibition versus DMSO
Conditions: 48 h, 5 µM; inhibitor

Compound | % Inhibition [%]
c1ccc(Oc2ccc(Nc3nc(NCCc4cnc[nH]4)nc(NC4CCCC4)n3)cc2)cc1 [TCMDC-139745] | 20.05
c1ccc(Oc2cccc(Nc3ccnc4ccccc34)c2)cc1 [TCMDC-137251] | 14.27
CCC(C)OC(=O)C1=C(C)NC2=C(C(=O)CC(c3ccc(OC)c(OC)c3)C2)C1c1cccc(O)c1 (stereo not drawn) [TCMDC-125634] | 29.96
O=C(Nc1cccc(-c2ccc(-c3nc4cc(C(F)(F)F)ccc4[nH]3)s2)c1)c1ccncc1 [TCMDC-136960] | -10.77
N#Cc1ccc(CNCCCCCCNCc2ccc(C#N)c3ccccc23)c2ccccc12 [TCMDC-137849] | 40.84
CCc1ccc(S(=O)(=O)Nc2ccc(CCN3CCC(N4CCCCC4)CC3)cc2)cc1 [TCMDC-134089] | 86.75
CS(=O)(=O)c1ccc2c(c1)CCN(CCC1CCC(NC(=O)c3cc4cccc(Br)c4[nH]3)CC1)CC2 (centres unmarked) [TCMDC-141425] | -26.4
FC(F)(F)COc1c(CCNCCCCNCCc2ccc3ccccc3c2OCC(F)(F)F)ccc2ccccc12 [TCMDC-137169] | 119.3
COc1c(CN2CCCC2)cccc1-c1cc2c(-c3ccc(C(=O)O)c(C(C)C)c3)ccnc2[nH]1 [TCMDC-135050] | 69.12
O=[N+]([O-])c1ccc(Oc2ccccc2CNCC2CCN(CC3CCCCC3)CC2)cc1 [TCMDC-141414] | 46.86
Cn1c2ccccc2c2c3ccccc3c(CNC(CO)(CO)CO)cc21 [TCMDC-137747] | 1.595
O=C(Nc1ccc(S(=O)(=O)N2CCCCCC2)cc1)c1cc(-c2ccccc2O)n[nH]1 [TCMDC-125203] | -36.28
C=CCN(c1nc(NC)nc(NCc2c(OC)cccc2OC)n1)C1CCCC1 [TCMDC-134844] | -44.26
COC(=O)c1ccc(CC(C)NCC(O)c2cccc(OC(F)(F)F)c2)cc1 (stereo not drawn) [TCMDC-131487] | 26.86
Cc1ccc(NC(=O)c2ccc(NCCCN3CC(C)CC(C)C3)c([N+](=O)[O-])c2)cc1F (centres unmarked) [TCMDC-125684] | -7.765
Cc1ccc(Nc2nc(C)cc(NC3CCCC3)n2)cc1 [TCMDC-133470] | 43.93
CC(C)Oc1ccc2c(c1)OC(c1ccccc1)(C(F)(F)F)NC2=O (stereo not drawn) [TCMDC-123633] | 28.56
Oc1cc2ccccc2cc1CNC1CCCCC1 [TCMDC-131977] | -28.97
Cc1cc(-c2cccc(CNC3CCN(C)CC3)c2)ccc1S(=O)(=O)NCCN1CCCC1 [TCMDC-132383] | 87.02
COc1ccc(NC(=O)c2cccc(Br)c2)cc1N1CCN(CCCCCCCN2CCN(c3cc(NC(=O)c4cccc(Br)c4)ccc3OC)CC2)CC1 [TCMDC-139020] | 104.8
N#Cc1c(Cl)cccc1Oc1ccc(S(=O)(=O)N2CCC(CN3CCC(c4c[nH]c5ccccc45)CC3)CC2)cc1 [TCMDC-140172] | 15.16
COc1cc(-c2cc3cc(Cl)c(Cl)cc3[nH]2)ccc1C(=O)NC1CCN(Cc2ccccc2)CC1 [TCMDC-141288] | -32.17

Compound | % Inhibition [%]
C[C@H](N[C@H]1CCCc2c1[nH]c1ccc(Br)cc21)c1ccccc1 [TCMDC-138915] | -58.95
Cc1cc2cc(CNCCc3ccccc3Br)ccc2nc1N [TCMDC-138097] | 84.79
O=C(/C=C/c1ccc(Cl)c(Cl)c1)N1CCC2CC(N3CCC(c4c[nH]c5ccccc45)CC3)CCC2C1 (stereo not drawn) [TCMDC-139677] | -29.29
OC(CNc1ccnc(Nc2cccc(Cl)c2)n1)c1ccccc1C(F)(F)F (stereo not drawn) [TCMDC-136578] | -37.8
O=C(/C=C/c1ccc(O)cc1)NC1CCC(CN2CCC(c3c[nH]c4ccccc34)CC2)CC1 (centres unmarked) [TCMDC-139719] | 17.65
O=C(Nc1cccc(-c2ccc(-c3nc4ccc(C(F)(F)F)cc4[nH]3)cc2)c1)c1ccncc1 [TCMDC-136967] | -31.79
O=C(NCCN1CCCCC1)c1ccc(CNC(=O)c2ccc(O)c(-c3ccc(Cl)c(Cl)c3)c2)cc1 [TCMDC-140860] | -11.08
CCc1nc2c(cnn2CC)c(NC2CCOCC2)c1CNC(=O)N1CCOCC1 [TCMDC-136620] | 94.41
Cc1nc(NCc2ccccc2)cc(Nc2cc(NCc3ccccc3)nc(C)n2)n1 [TCMDC-137298] | 0.4033
COc1ccc(Nc2nc(NN=Cc3cc(Br)c(O)cc3O)nc(Nc3ccc([N+](=O)[O-])cc3)n2)cc1 [TCMDC-124181] | 28.04
Cc1cccc2[nH]c(-c3cccc(-c4cccc(CNC(C)C)c4)c3)nc12 [TCMDC-132738] | -9.933
COC(=O)c1ccc(CC(C)NCC(O)c2ccc(F)c(Cl)c2)cc1 (centres unmarked) [TCMDC-131517] | 4.686
CCN(CC)CCCNc1ncc2c(-c3ccc(NC(=O)Nc4cc(C(F)(F)F)ccc4F)c(F)c3)nn(C)c2n1 [TCMDC-141609] | 106.5
Cc1noc(C)c1-c1ccc2c(Nc3ccccc3C(C)(C)C)c(C(=O)NCc3ccc(OC(C)C)cc3)cnc2c1.Cl [TCMDC-136370] | -53.99
CCc1cc2c(=O)c(-c3nc(C)cs3)c(N)oc2c(CN2CCCCC2)c1O [TCMDC-124016] | 0.6377
CCOc1ccc(OCC(=O)Nc2nc(-c3ccc(OC)cc3)c(C)s2)cc1 [TCMDC-124322] | 37.56
CCC(C)NC(=O)CN1CN(c2ccccc2)C2(CCN(C(=O)c3ccc(-c4ccccc4)cc3)CC2)C1=O (centres unmarked) [TCMDC-125175] | -41.83
COc1ccc(NS(=O)(=O)c2ccc(C(=O)Nc3ccc(C(F)(F)F)cc3)cc2)cc1N1CCN(CC2CC2)CC1 [TCMDC-141778] | -16.52
CC(=O)Nc1ccc(CN2CCC(N(C)c3ccc(NC(=O)c4cccc(C)c4)cc3)CC2)cc1 [TCMDC-134985] | -13.81
COc1ccc2c(=O)c(-c3ccc(OC(F)(F)F)cc3)c(C)[nH]c2c1 [TCMDC-138811] | 45.07
CC(C)(C)c1ccc(C(=O)NC2CCC(CCN3CCc4ccc(S(C)(=O)=O)cc4CC3)CC2)cc1C(F)(F)F (centres unmarked) [TCMDC-141428] | -32.14
ON=C1CCc2cc(-c3nc(-c4cccc(OCCNCc5ccc(F)cc5)c4)[nH]c3-c3ccncc3)ccc21 [TCMDC-141188] | 20.84

Compound | % Inhibition [%]
N#Cc1ccc2c(c1)CCN(CCC1CCC(NC(=O)c3cc4ccc(Br)cc4[nH]3)CC1)C2 (centres unmarked) [TCMDC-139195] | -25.15
CCOc1ccc(C(=O)Nc2cc(Br)c3c(c2)CNCC3)cc1Br [TCMDC-139729] | 61.1
Clc1ccc2c(NCCCCCCCCNc3ccnc4cc(Cl)ccc34)ccnc2c1 [TCMDC-137733] | 25.46
CC1(C)N=C(N)N=C(N)N1OCCCc1ccc(Cl)cc1Cl [TCMDC-131692] | 4.93
Cc1c(CNCCCNc2nc3ccccc3[nH]2)[nH]c2cc(Cl)cc(Cl)c12 [TCMDC-139964] | 2.559
O=C1NC(=S)N/C1=C/C=C/c1ccc([N+](=O)[O-])o1 [TCMDC-125757] | 95.66
Oc1ccc(CCCNc2nc(NCc3cccc4ccccc34)nc(N3CCNCC3)n2)cc1 [TCMDC-133394] | 8.629
CN(C)CCCOC(=O)c1cc2cc(-c3ccccc3)ccc2n1S(=O)(=O)Cc1ccccc1 [TCMDC-139121] | 46.9
COc1ccc(CNc2nc(NCc3ccccc3)c3cc(OC)c(OC)cc3n2)cc1OC [TCMDC-131893] | 102.4
Cc1cc(F)ccc1-c1nc(NCCCNCCc2ccccc2)nc2c1ccc(=O)n2-c1c(F)cccc1F [TCMDC-141804] | 83.84
C=CCC(C)n1ncc2c3c(N)nc(N)nc3ccc21 (centres unmarked) [TCMDC-137867] | -15.57
COCCNCc1nc(-c2ccc3c(Nc4ccc(F)c(O)c4)ccnc3c2)cs1 [TCMDC-138411] | 27.64
Brc1cccc(Nc2nccc(Nc3ccc(Oc4ccccc4)cc3)n2)c1 [TCMDC-138559] | 9.5
O=C(Nc1ccsc1)Nc1cccc(-c2cccc(-c3nc4ccccc4[nH]3)c2)c1 [TCMDC-133212] | -2.113
COc1ccc(-c2ccc(NC(=O)c3ccc(C#N)cc3)cc2)cc1CNC(C)C [TCMDC-132518] | 25.16
CCOC(=O)c1cc(Cl)ccc1OCCCON1C(N)=NC(N)=NC1(C)C [TCMDC-131705] | -0.9845
COc1ccc(C)cc1NC(=O)CSc1nc2cccnc2n1C1CCCCC1 [TCMDC-123649] | 3.671
CN1CCN(c2ccc(-c3cccc(NC(=O)c4cccc(Cl)c4)c3)nn2)CC1 [TCMDC-125348] | 20.42
C[C@H](Cc1ccc(C[C@@H](C)NC[C@H](O)c2cccc(Cl)c2)cc1)NC[C@H](O)COc1ccccc1 [TCMDC-131549] | 104.7
CNC(=O)c1cc(S(=O)(=O)N2CCN(c3ccccn3)CC2)cs1 [TCMDC-124847] | 78.13
c1ccc(CSC2=NNC(c3ccccn3)S2)cc1 (centres unmarked) [TCMDC-123769] | 99.43
